# Hits are enriched below; roughly 1.7% of the tested compounds scored in any of these assays.
# ATG4B inhibitor = ATG4B protease inhibitors, primary screen, biochemical, fluorescence, uHTS. ATG4B cleavage of LC3-PLA2, NBD-HPC fluorescence, 1 h. Cysteine protease ATG4B (Homo sapiens), Q9Y4P1. hit rate 0.51% among 340,000. inhibition, % at 8.33 µM. AID 504462, 2011; in the data active means inhibition above about 40%
# Rin1 Abl inh = inhibitors of Rin1-Abl protein binding, primary screen, biochemical, TR-FRET. Tyrosine-protein kinase ABL1 (Homo sapiens) + Ras and Rab interactor 1 (Homo sapiens), …. inhibition, % at 7.35 µM. hit rate 0.4% among 360,000; in the data active means inhibition above about 5%, passing the limit was not always enough
# SUMO1 PPI mod = modulators of SUMO1 protein-protein interactions, primary screen, biochemical, uHTS. AID 602429, 2012. Small ubiquitin-related modifier 1 (Homo sapiens), P63165. hit rate 0.33% among 360,000. SUMO1 binding to a labelled peptide, TR-FRET, 1 h. inhibition, % at 20 µM; in the data active means inhibition above about 37%
# Neddyl block = inhibitors of cullin neddylation, primary screen, biochemical, TR-FRET, uHTS, NAE and Ubc12; AID 651699, 2012; hit rate 0.58% among 360,000; inhibition, % at 25 µM; NEDD8-conjugating enzyme Ubc12 (Homo sapiens) + NEDD8-activating enzyme E1 regulatory …; in the data active means inhibition above about 36%
# Target sequence (P61081 whole entry, looked up): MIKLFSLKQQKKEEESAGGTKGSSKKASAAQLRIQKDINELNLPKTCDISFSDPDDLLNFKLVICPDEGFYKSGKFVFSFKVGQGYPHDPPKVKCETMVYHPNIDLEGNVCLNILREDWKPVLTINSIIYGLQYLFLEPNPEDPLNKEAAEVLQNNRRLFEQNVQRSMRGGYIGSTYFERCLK
# Target sequence (Q13564 whole entry, looked up): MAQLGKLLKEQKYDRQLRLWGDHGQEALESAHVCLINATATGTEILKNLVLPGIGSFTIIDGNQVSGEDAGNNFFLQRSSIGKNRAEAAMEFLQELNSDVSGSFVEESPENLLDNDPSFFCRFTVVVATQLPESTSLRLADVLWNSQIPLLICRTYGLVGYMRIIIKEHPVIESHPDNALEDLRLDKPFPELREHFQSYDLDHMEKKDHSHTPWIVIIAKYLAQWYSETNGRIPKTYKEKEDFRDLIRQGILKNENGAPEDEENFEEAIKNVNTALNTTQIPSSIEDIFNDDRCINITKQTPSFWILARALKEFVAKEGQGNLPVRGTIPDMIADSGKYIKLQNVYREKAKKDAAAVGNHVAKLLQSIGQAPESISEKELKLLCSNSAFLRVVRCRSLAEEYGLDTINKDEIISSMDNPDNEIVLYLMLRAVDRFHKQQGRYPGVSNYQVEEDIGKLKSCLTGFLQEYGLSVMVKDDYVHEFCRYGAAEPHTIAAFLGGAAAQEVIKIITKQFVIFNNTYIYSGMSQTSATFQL
# Rin1-Abl confirm = Rin1-Abl binding inhibitor retest, confirmation, biochemical, TR-FRET; purified proteins; hit rate 49% among 1,300; shares compounds with Rin1 Abl inh; inhibition, % at 7.35 µM
# GFP quench = GFP fluorescence inhibitors and quenchers, artefact control for Rin1-Abl interaction inhibitor project, biochemical; inhibitors/quenchers counterscreen; shares compounds with Rin1 Abl inh; inhibition, % at 6.75 µM; hit rate 8.5% among 1,300; AID 602125, 2011;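 further: ABL1-eGFP fusion protein alone without its partner RIN1-SBP; 0% = protein with vehicle and 100% = wells lacking protein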
# GFP quench dose = GFP fluorescence inhibitors and quenchers, dose response, artefact control for Rin1-Abl interaction inhibitor project, biochemical; shares compounds with Rin1 Abl inh; GFP fluorescence interference/quenching counterscreen; IC50, µM; AID 602182, 2012; 230 tested, under 10 active; call rule not given here;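 further: ABL1-eGFP fusion protein alone without its RIN1 binding partner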
# * hit, by the source's call; / = no result shown. Unless noted, no stated cut-off is given here; in the data, active means inhibition above about 6.5%; inactive means the rest.
SMILES,ATG4B inhibitor,Rin1 Abl inh,SUMO1 PPI mod,Neddyl block,Rin1-Abl confirm,GFP quench,others
CS/C(=N\S(=O)(=O)c1cccs1)Nc1cccc(Cl)c1C,5,0,6,11,/,/,
CSc1ccc(S(=O)(=O)NCC(=O)OCC(=O)N(C)CC(=O)Nc2ccc(F)cc2)cc1[N+](=O)[O-],-34,-1,-30,-3,/,/,
Cc1ccc(C(O)c2ncc(-c3ccccc3Cl)[nH]2)c(C)c1 (centres undefined),/,-3,0,4,/,/,
CCOC(=O)CCCCCC(=O)Nc1ccc2c(c1)C(=O)N([C@H](C)CO)C[C@@H](C)[C@@H](CN(C)C(=O)CCC(F)(F)F)OCCCC[C@H](C)O2,/,51*,1,7,55*,0,GFP quench dose=>68
CC1=NN(c2ccc(C(=O)O)c(N)c2)C(=O)C1,2,12*,5,11,7.1*,0,
CCCCC(=O)C1CCN(Cc2ccccc2)CC1,-9,11*,-1,8,17*,0,GFP quench dose=>68
CCCCNC(=O)C1CCN(Cc2ccc(OCc3ccccc3)cc2)CC1,2,6,-1,6,/,/,
Cn1c(=O)oc2cc(S(=O)(=O)N3CCOCC3)ccc21,3,4,1,-3,/,/,
C=C1c2cccc(O)c2C(O)=C2C(=O)[C@]3(O)C(O)=C(C(N)=O)C(=O)[C@@H](N(C)C)[C@@H]3[C@@H](O)[C@H]12,-23,23*,72*,5,17*,12*,
CC(=O)Cc1cc(=O)c2c(C)cc(O)c(C3OC(CO)C(O)C(O)C3O)c2o1 (centres undefined),-5,-2,1,16,/,/,
Cc1ccc(C)c(OCCCNC2CCCC2)c1C,5,13*,0,3,1,-1,
CS/C(=N\S(=O)(=O)c1cccs1)Nc1ccc(F)c(Cl)c1,-5,5.0*,0,4,-3,1,
O=c1cc(-c2ccc(O)cc2)oc2c([C@@H]3O[C@H](CO)[C@@H](O)[C@H](O)[C@H]3O)c(O)c([C@@H]3O[C@H](CO)[C@@H](O)[C@H](O)[C@H]3O)c(O)c12,-7,1,-11,-12,/,/,
COc1cc(C=c2c3ccccc3n3c2cc(-c2ccccc2)[n+]3C)cc(OC)c1OC,2,14*,-17,/,-4,3,
O=c1oc(-c2ccc([N+](=O)[O-])cc2)nc2ccccc12,3,2,-18,-39,/,/,
Cc1oc2nc(SCC(=O)NC3CCCCC3)nc(N)c2c1C,-3,-2,5,2,/,/,
COc1ccc(F)cc1C(=O)C1CCCN(Cc2cn(C)c3ccccc23)C1 (centres undefined),8,9.9*,1,6,1,-2,
Cc1ccc(N2CCC3CC2c2cc(-c4ccc(C(F)(F)F)cc4)ccc23)cc1 (centres undefined),/,0,-5,9,/,/,
CC(C)C1C(=O)N(Cc2cn(CCC3OCCCO3)nn2)CCS(=O)(=O)N1Cc1ccc(-c2ccc(Cl)c(Cl)c2)cc1 (centres undefined),/,-2,3,-36,/,/,
CCOC(=O)C1CCN(C(=O)Nc2ccc(OC(F)(F)F)cc2)CC1,-10,-1,28,-4,/,/,
C[C@H]1c2cccc(O)c2C(O)=C2C(=O)C3(O)C(O)=C(C(N)=O)C(=O)[C@@H](N(C)C)[C@@H]3[C@@H](O)[C@@H]21 (some centres undefined),32,7,1,14,/,/,
CC1=NN(c2ccc(C(=O)O)cc2)C(=O)CC1,0,1,1,2,/,/,
CN(Cc1ccc(C(F)(F)F)cc1)C(=O)C1CC(=O)N(Cc2ccco2)C1 (centres undefined),4,3,5,1,/,/,
CCNC(=O)C1(C)CCCN(C(=O)c2cc(C)n(C(C)(C)C)n2)C1 (centres undefined),/,1,9,-3,/,/,
Cc1cccc(C)c1NC(=O)C1c2ccccc2OCC(=O)N1CCc1ccccc1 (centres undefined),/,/,1,6,/,/,
SMILES,ATG4B inhibitor,Rin1 Abl inh,SUMO1 PPI mod,Neddyl block,Rin1-Abl confirm,GFP quench,others
O=C(Nc1ccccc1Cl)c1ccc2ccccc2c1,2,7.6*,-3,-7,-3,0,
O=C(NCCc1ccccc1)c1ccc2nc(-c3ccco3)c(-c3ccco3)nc2c1,18,2,27,-11,/,/,
CC1(c2nnc(-c3ccc(F)cc3)o2)CC(c2cccnc2)=NO1 (centres undefined),-8,1,-1,-13,/,/,
CCCC(=O)N(Cc1cc2cc(OC)ccc2[nH]c1=O)c1ccccc1OC,/,-1,4,27,/,/,
CN1CCN(c2ccc(CNC(=O)C3Cc4c(-c5ccccc5)ccnc4O3)cc2)CC1 (centres undefined),/,8.1*,4,0,5,-1,
Cc1ccc(Nc2nc(N)nc(CSc3ncccn3)n2)cc1,-7,-2,1,1,/,/,
COc1ccc(C)cc1NC(=O)CN(C)C1CCCCC1,7,15*,6,1,-1,-1,
CC1OC(Oc2c(-c3cc(O)c(O)c(O)c3)oc3cc(O)cc(O)c3c2=O)C(O)C(O)C1O (centres undefined),-22,42*,-1,-11,45*,15*,
Cc1cc(=O)oc2c(C)c(OCC(=O)N3CCN(C(=O)C4COc5ccccc5O4)CC3)ccc12 (centres undefined),-11,10.0*,1,29,6,-2,
CCOC(=O)CCCCCC(=O)Nc1ccc2c(c1)C(=O)N([C@H](C)CO)C[C@H](C)[C@@H](CN(C)S(C)(=O)=O)OCCCC[C@@H](C)O2,/,10*,0,-4,14*,-1,
CCC(CC)CN1CCC(CN2C(=O)C(=O)NC[C@@H]2CC(C)C)CC1,/,19*,3,2,14*,-2,
COc1ccc(C)cc1NC(=O)Nc1ccccc1,4,0,2,7,/,/,
COc1cc(OC)cc(-c2oc(=O)c3cc(OC)c(OC)cc3c2C#CCCO)c1,-21,29*,-30,-351,76*,-1,
CCOC(=O)c1ccc(NC(=O)CSc2nc3cccnc3n2C)cc1,-18,9.9*,3,14,6,-1,
CC1=CC(C)(C)[N+](C)(C)c2ccc(C)cc21,1,10*,5,-3,-1,0,
N#Cc1ccccc1OCc1cn(CC(=O)c2ccc(O)cc2)nn1,/,0,0,5,/,/,
COc1ccccc1CNc1nc(NCCN2CCNC2=O)c2sccc2n1,/,12*,3,-7,6.9*,-1,
CCOC(=O)CCCCCC(=O)Nc1ccc2c(c1)C(=O)N([C@@H](C)CO)C[C@H](C)[C@H](CN(C)S(=O)(=O)c1ccc(OC)cc1)OCCCC[C@H](C)O2,/,8,0,-4,/,/,
CC(=O)Nc1ccc(NC(=O)CSc2nnc(-c3ccccc3)n2Cc2ccc3c(c2)OCO3)cc1,-3,7.8*,2,-1,4,0,
O=C(Cn1cc(COc2ccccc2[N+](=O)[O-])nn1)c1ccc(O)cc1,/,7.7*,-11,-13,-1,2,
Cc1ccccc1C(=O)NNC(=O)Cc1ccccc1,1,9.3*,-2,1,-1,1,

# High-throughput results as filed in PubChem.
